In PubChem BioAssay (NCI):
About 83,000 compounds went through this panel and 20% of them were active in at least one assay; those are over-represented in the sample as a whole.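 48-hour exposure, single concentration, 96-well plates; percent growth endpoint where 0 means no net growth. Active: below 10.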 The source made the active and inactive calls.

Tests used:
Experiment in all cases: NCI-60 one-dose screen, 48 h (100 = growth as untreated, 0 = no growth, -100 = all killed)
Details in all cases: 10 µM unless noted
[1] = test system: T-47D breast
[2] = test system: BT-549 breast
[3] = test system: MDA-MB-435 melanoma
[4] = test system: SW-620 colon
[5] = test system: MCF7 breast
[6] = test system: HCT-116 colon
[7] = test system: HCC-2998 colon
[8] = test system: KM12 colon

Measured: growth

O=C1c2cc(Br)ccc2-n2c1nc1cc(Br)ccc1c2=O
active: [3] -85.6%
inactive: [1] 79.7% | [2] 124% | [4] 68% | [5] 59.3% | [6] 81.8% | [7] 108% | [8] 77.5%

CS(=O)(=O)c1ccc2c(c1)c1c(n2C(=O)c2ccc(Cl)cc2)CCCC1
active: [3] -24.3%
inactive: [1] 18.1% | [2] 33% | [4] 13.6% | [5] 17.8% | [6] 27.6% | [7] 59.9% | [8] 29.8%

Oc1ccccc1-c1nnc(SCc2ccc(O)c3ncccc23)o1
active: [5] 6.74%
inactive: [1] 11.6% | [2] 32.3% | [3] 18.5% | [4] 28.2% | [6] 10.5% | [7] 46% | [8] 29.3%

COc1cc2c3c(n(CCCNC4CCC4)c(=O)c2cc1OC)-c1cc2c(cc1C3=O)OCO2
active: [3] -65.7% | [4] -15.4% | [5] -71.5% | [6] -48.4% | [7] -89.3%
inactive: [1] 53.5% | [2] 76% | [8] 38.7%

CC[C@]12C=CCN3CC[C@]4(C(=C(C(=O)OC)C1)Nc1cc5c(cc14)[C@@H]1[C@H](O5)[C@@H](O)[C@@]4(CC)CC(C(=O)OC)=C5Nc6cc(OC)ccc6[C@@]56CCN1[C@@H]46)[C@@H]32
inactive: [2] 37.8%
active: [1] 9.28% | [3] -12.5% | [4] 3.27% | [5] 6.01% | [6] -87.2% | [7] -58.7% | [8] 9.56%

O=C(CCCCCCN1CC(=O)N2[C@@H](c3cccc(Cl)c3)c3[nH]c4ccccc4c3C[C@H]2C1=O)NO
inactive: [1] 19.6% | [2] 82.7% | [3] 31.2% | [4] 26.3% | [5] 38% | [6] 14.8% | [7] 72.1% | [8] 54.9%
